Assay results published in PubChem BioAssay (EPA / NIEHS).
Results filed as inconclusive are left out. The source made the active and inactive calls. The calls were made as follows, unless noted: active = hit-call score of the fitted dose curve at least 0.9, where 1 is the maximum; inactive = score below 0.9.

Experiments:
[1] = CEETOX_H295R_OHPROG_noMTC: CeeTox H295R High-throughput Steroidogenesis Assay for OH-Progesterone (OHPROG), maximum tolerated concentration (MTC) filtered results only (AID 2283914); conditions: actives raise or lower the signal
Procedure, shortened: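 H295R cells prestimulated 48 h with 10 uM forskolin, then exposed 48 h to chemical (0.1% DMSO final). 17alpha-hydroxyprogesterone in medium quantified by HPLC-MS/MS after MTBE extraction; bidirectional fitting versus DMSO, concentrations not MTC-filtered.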

[2] = CEETOX_H295R_ANDR_noMTC: CeeTox H295R High-throughput Steroidogenesis Assay for Androstenedione (ANDR), maximum tolerated concentration (MTC) filtered results only (AID 2283915); conditions: actives raise or lower the signal
Procedure, shortened: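 H295R cells, passage 10 or below, prestimulated 48 h with 10 uM forskolin, then exposed 48 h to chemical in 0.1% DMSO. Medium androstenedione extracted with MTBE, quantified by HPLC-MS/MS; concentrations not MTC-filtered; bidirectional fit versus DMSO.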

[3] = CEETOX_H295R_ESTRADIOL_noMTC: CeeTox H295R High-throughput Steroidogenesis Assay for Estradiol, maximum tolerated concentration (MTC) filtered results only (AID 2283919); conditions: actives raise or lower the signal
Procedure, shortened: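 H295R human adrenal cells pre-stimulated 48 h with 10 uM forskolin, then exposed 48 h to chemical (0.1% DMSO final). Estradiol in medium measured by HPLC-MS/MS after MTBE extraction and dansyl derivatization; bidirectional fit versus DMSO, concentrations not MTT-filtered.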

[4] = CEETOX_H295R_PROG_noMTC: CeeTox H295R High-throughput Steroidogenesis Assay for Progesterone (PROG), maximum tolerated concentration (MTC) filtered results only (AID 2283920); conditions: actives raise or lower the signal
Procedure, shortened: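 H295R cells, prestimulated 48 h with 10 uM forskolin, exposed 48 h to chemical in 0.1% DMSO. Medium progesterone quantified by MTBE extraction and HPLC-MS/MS; bidirectional fit versus DMSO, concentrations not MTT-filtered.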

[5] = CEETOX_H295R_ESTRONE_noMTC: CeeTox H295R High-throughput Steroidogenesis Assay for Estrone, maximum tolerated concentration (MTC) filtered results only (AID 2283921); conditions: actives raise or lower the signal
Procedure, shortened: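 H295R cells prestimulated 48 h with 10 uM forskolin, then exposed 48 h to chemical in 0.1% DMSO; medium estrone measured by HPLC-MS/MS after MTBE extraction and dansyl derivatization, fitted bidirectionally versus DMSO without MTT-based MTC filtering.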

[6] = CEETOX_H295R_TESTO_noMTC: CeeTox H295R High-throughput Steroidogenesis Assay for Testosterone (TESTO), maximum tolerated concentration (MTC) filtered results only (AID 2283924); conditions: actives raise or lower the signal
Procedure, shortened: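 H295R cells prestimulated 48 h with 10 uM forskolin, then exposed 48 h to chemicals in 0.1% DMSO final. Testosterone in medium quantified by MTBE extraction and HPLC-MS/MS; bidirectional fit versus DMSO, concentrations […] filtered by MTT-based maximum tolerated concentration.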

[7] = molecular target: PGR (gene 5241) (UniProt P06401); experiment: TOX21_PR_BLA_Followup_Agonist_ratio: Tox21 HEK293 Progesterone Receptor (PR) Agonism Beta-lactamase Follow-Up Assay, Ratio (AID 2283933; active = hit-call score of the fitted dose curve at least 0.9, where 1 is the maximum)
Sequence of PGR (gene 5241) (P06401 whole entry, looked up): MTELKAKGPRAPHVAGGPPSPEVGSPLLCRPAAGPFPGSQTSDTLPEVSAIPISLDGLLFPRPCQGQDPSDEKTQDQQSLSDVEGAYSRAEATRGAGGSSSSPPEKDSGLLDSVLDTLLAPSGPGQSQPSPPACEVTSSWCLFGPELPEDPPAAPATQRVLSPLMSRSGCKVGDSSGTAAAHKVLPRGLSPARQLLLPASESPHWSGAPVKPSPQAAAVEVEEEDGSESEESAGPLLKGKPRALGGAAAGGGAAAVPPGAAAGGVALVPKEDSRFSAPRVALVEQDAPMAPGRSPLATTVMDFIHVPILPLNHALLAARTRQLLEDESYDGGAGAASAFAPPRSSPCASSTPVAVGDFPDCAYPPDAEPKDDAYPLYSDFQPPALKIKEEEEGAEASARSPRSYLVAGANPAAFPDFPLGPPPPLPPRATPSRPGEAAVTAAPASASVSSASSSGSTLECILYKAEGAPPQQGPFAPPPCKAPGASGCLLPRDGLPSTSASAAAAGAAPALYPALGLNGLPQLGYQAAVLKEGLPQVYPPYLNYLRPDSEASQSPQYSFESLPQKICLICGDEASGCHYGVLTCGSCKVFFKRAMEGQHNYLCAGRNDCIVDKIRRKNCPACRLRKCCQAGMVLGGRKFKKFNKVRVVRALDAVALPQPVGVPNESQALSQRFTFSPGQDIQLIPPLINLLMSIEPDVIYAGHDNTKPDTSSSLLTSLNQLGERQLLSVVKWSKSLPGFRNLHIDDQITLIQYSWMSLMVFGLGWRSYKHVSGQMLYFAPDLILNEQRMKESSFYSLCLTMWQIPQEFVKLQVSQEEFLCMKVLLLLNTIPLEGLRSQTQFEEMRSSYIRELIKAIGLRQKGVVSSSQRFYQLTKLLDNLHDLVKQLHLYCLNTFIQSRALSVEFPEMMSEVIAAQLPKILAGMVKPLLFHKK
Procedure, shortened: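 Agonist-mode follow-up in HEK293T cells carrying a UAS-driven beta-lactamase reporter, grown in 2% charcoal-stripped serum. Compounds act for 16 hr; activity is the ch2/ch1 cleavage ratio, with same-well CellTiter-Glo viability run in parallel.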

[8] = CEETOX_H295R_CORTISOL_noMTC: CeeTox H295R High-throughput Steroidogenesis Assay for Cortisol, maximum tolerated concentration (MTC) filtered results only (AID 2283916); conditions: actives raise or lower the signal
Procedure: CEETOX_H295R is a cell-based, multiplexed-readout assay that uses H295R, a human adrenal gland cell line, with measurements taken at 48 hours after chemical dosing in a 96-well plate.CEETOX_H295R_CORTISOL_noMTC is one of 12 assay component(s) measured or calculated from the CEETOX_H295R assay (11 hormones and 1 viability assay). It is designed to make measurements of hormone induction, a form of inducible reporter, as detected with absorbance signals by HPLC-MS-MS technology. The concentrations for these components have not been pre-filtered for the maximum tolerated concentration (MTC) based on the MTT assay (_noMTC).Data from the assay component CEETOX_H295R_CORTISOL_noMTC was analyzed into 1 assay endpoint. This assay endpoint, CEETOX_H295R_CORTISOL_noMTC, was analyzed with bidirectional fitting relative to DMSO as the negative control and baseline of activity. Using a type of inducible reporter, gain or loss-of-signal activity using HPLC-MS-MS was used to understand synthesis of Cortisol in H295R cell line at 48hr of chemical exposure, without filtering concentrations for maximum tolerated concentration (MTC). To generalize the intended target to other relatable targets, this assay endpoint is annotated to the steroid hormone intended target family, where the subfamily is glucocorticoids.
Cell culture and media preparation procedures were conducted in accordance with OECD Test No. 456 guidelines, with minor modifications. H295R cells (ATCC CRL-2128) were expanded for 5 passages and frozen in batches in liquid nitrogen. Prior to the steroidogenesis assay, H295R cells were thawed and passed at least 4 times. The maximum passage was 10. Cells were maintained in a 1:1 mixture of DMEM/F12 supplemented with 5ml/L ITS+ Premix (BD Bioscience) and 12.5 ml/L Nu-Serum (BD Bioscience). After seeding cells into 96-well plates at 50-60% confluency, cells were allowed to adhere overnight. Prior to chemical testing, culture medium was replaced with 175 uL medium containing 10 uM forskolin to stimulate steroidogenesis for 48 hours. Following prestimulation, forskolin medium was replaced with medium containing test chemical solubilized in DMSO (ensuring a final concentration of 0.1% DMSO). […] For steroid quantification, media samples were shipped to OpAns, LLC (Durham, NC) on dry ice, and samples were thawed to room temperature prior to liquid-liquid extraction. […] Steroid hormones were separated by HPLC, eluted using a reverse phase C18 gradient with electrospray positive ionization, followed by quantification by tandem mass spectrometry (MS/MS). Data were acquired on a MassHunter Workstation Acquisition version B03.01 (Agilent Technologies, Inc.) and processed using MassHunter Quantitative Analysis for QQQ. Accuracy was determined for each hormone analyte from 3 standards to determine upper and lower limits of quantification (ULOQ and LLOQ, respectively) using a 7-point standard curve. Precision and accuracy of the extraction and quantification methods were calculated as the percent relative standard deviation (%RSD) of the spiked standards and percent spiked standard recovered, respectively. The goal was to achieve 100% accuracy (i.e., recover all spiked-in standard at quantification with minimal loss during run time) and good precision (i.e., have %RSD <15% to ensure reproducibility). Test medium was removed following chemical exposure, and cell viability was evaluated in the same wells by MTT. […]

[9] = CEETOX_H295R_CORTIC_noMTC: CeeTox H295R High-throughput Steroidogenesis Assay for Corticosterone (CORTIC), maximum tolerated concentration (MTC) filtered results only (AID 2283917); conditions: actives raise or lower the signal
Procedure, shortened: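 H295R adrenal cells pre-stimulated 48 h with 10 uM forskolin, then exposed 48 h to chemical in 0.1% DMSO; corticosterone in medium quantified by HPLC-MS/MS, fitted bidirectionally versus DMSO without MTT-based concentration filtering.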

[10] = CEETOX_H295R_DOC_noMTC: CeeTox H295R High-throughput Steroidogenesis Assay for DOC, maximum tolerated concentration (MTC) filtered results only (AID 2283918); conditions: actives raise or lower the signal
Procedure, shortened: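 H295R cells prestimulated 48 h with 10 uM forskolin, then exposed 48 h to chemical in 0.1% DMSO. 11-Deoxycorticosterone in medium measured by MTBE extraction and HPLC-MS/MS; bidirectional fit vs DMSO, no MTC filter.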

Measured: AC50

C[C@H]1CCCC(=O)CCC/C=C/c2cc(O)cc(O)c2C(=O)O1
inactive: [3]
active: [1] 2.3 µM | [2] 77.4 µM | [4] 3.94 µM | [5] 36.3 µM | [6] 82.8 µM

O=C1C2(Cl)C3(Cl)C4(Cl)C(Cl)(Cl)C5(Cl)C3(Cl)C1(Cl)C5(Cl)C24Cl (stereo unspecified)
inactive: [7]

ClC(Cl)=C(Cl)C(Cl)=C(Cl)Cl
inactive: [1] | [8] | [9] | [10] | [4]

Cn1sc(Cl)cc1=O
inactive: [1] | [8] | [9] | [10] | [3] | [4] | [5]

c1cc[c]([Hg][c]2ccccc2)cc1
active: [1] 32 µM | [2] 50 µM | [8] 36.9 µM | [9] 76.1 µM | [10] 2.26 µM | [4] 21.9 µM | [6] 67.9 µM
inactive: [3] | [5]

CCC1(c2ccc(N)cc2)CCC(=O)NC1=O (stereo unspecified)
inactive: [1] | [2] | [8] | [9] | [10] | [4] | [6]

CC12CC1(C)C(=O)N(c1cc(Cl)cc(Cl)c1)C2=O (stereo unspecified)
inactive: [7]

O=C(OC1CCCCC1)c1ccccc1C(=O)OC1CCCCC1
active: [1] 0.549 µM | [10] 13.5 µM
inactive: [8] | [9] | [4]
